Measured values taken from ChEMBL document CHEMBL3988442, “University of Dundee, Small-Polar-MMV Screening Library” (2021).
Out of some 48,000 compounds screened, about 13,000 (27%) showed an effect of 50% or more. The list shows a part of the results.

tested on: Wolbachia pipientis; experiment: Anti-Wolbachia Cell-Based Screen; format: functional; parameters: scale not given: in the data most compounds retested in dose-response had high values; settings: 5 µM

Q: For `Cc1nc(NC2CCCC2)cc(C2CCN2C(=O)c2ccccn2)n1` (stereo unspecified), which “Percent Effect” value is on record?
A: The value was 140.6%.

Q: `Cc1cc(C(=O)NC2CC(=O)N(C(C)C)C2=O)c(C)n1C(C)C` (stereo unspecified) was tested. Which “Percent Effect” value did it give?
A: Its value is -25.95%.

Q: With `Cc1[nH]c2ccc(CNC3CCN(Cc4ccccn4)CC3)cc2c1C` as the molecule, how does the “Percent Effect” value read?
A: Its value is -2.213%.

Q: How did the “Percent Effect” value turn out when `CC(C)Nc1nc2c(c(NC3CC3)n1)CCN(C(=O)C1CCOC1)CC2` (stereo unspecified) was run?
A: Its value is 25.31%.

Q: With `CCn1cnnc1C1CCN(C(=O)c2cccc3c2ccn3C)CC1` as the molecule, how does the “Percent Effect” value read?
A: Its value is 4.279%.

Q: Which “Percent Effect” value does the source give for `Cc1cc(N2CCCCCC2)n2nc(C)c(C)c2n1` here?
A: The value was -8.895%.

Q: With `Cc1cccc2ncnc(N3CCOC(C)C3)c12` (stereo unspecified) as the molecule, how does the “Percent Effect” value read?
A: The value was 0.1008%.

Q: Which “Percent Effect” value does the source give for `CCN(CCc1nccs1)C(=O)c1ccco1` here?
A: The value was -4.795%.

Q: `Cn1cc(CNCCNC(=O)Cc2ccccc2)c(-c2cccnc2)n1` was tested. Which “Percent Effect” value did it give?
A: Its value is 13.61%.

Q: `O=C(c1cscn1)N1C[C@H]2CCC[C@@]2(COCc2ccccn2)C1` was tested. Which “Percent Effect” value did it give?
A: The value was 128%.

Q: For `CO[C@@H]1CCN(S(=O)(=O)c2cccs2)[C@H]1Cc1cccnc1.O=C(O)C(F)(F)F`, which “Percent Effect” value is on record?
A: The value was 5.775%.

Q: Which “Percent Effect” value does the source give for `Cc1nc(C2CCCN(C(=O)c3cc(C)sc3C)C2)no1` (stereo unspecified) here?
A: Its value is -7.599%.

Q: `CC1CCN(CC(=O)NC(C#N)c2cnn(-c3ccccc3)c2)CC1` (stereo unspecified) was tested. Which “Percent Effect” value did it give?
A: Its value is -3.926%.

Q: How did the “Percent Effect” value turn out when `CN(C)C(C(=O)N1CCCC1)c1ccccc1F` (stereo unspecified) was run?
A: Its value is 1.504%.

Q: `Cc1nnc(C(C)Nc2cccc(COCC(F)(F)C(F)F)c2)o1` (stereo unspecified) was tested. Which “Percent Effect” value did it give?
A: Its value is 6.562%.

Q: `CNS(=O)(=O)CC(=O)N(Cc1c(F)cccc1F)C1CCCC1` was tested. Which “Percent Effect” value did it give?
A: The value was -5.167%.

Q: For `CO[C@H]1CCN(Cc2ccoc2)C[C@@H]1Cc1ccccc1.O=C(O)C(F)(F)F`, which “Percent Effect” value is on record?
A: Its value is 68.19%.

Q: With `Cc1noc(COCC(=O)N2CCCC(c3nccs3)C2)n1` (stereo unspecified) as the molecule, how does the “Percent Effect” value read?
A: Its value is -1.591%.

Q: Which “Percent Effect” value does the source give for `CC(C)C(=O)N1CC[C@H]2N(C)CC[C@@]2(C(=O)Nc2ccccc2)CC1` here?
A: Its value is 108.6%.

Q: With `CC(=O)N1[C@H](Cn2cncn2)C[C@@H]2CN(Cc3cccnc3)CC[C@@H]21.O=C(O)C(F)(F)F.O=C(O)C(F)(F)F` as the molecule, how does the “Percent Effect” value read?
A: The value was -6.622%.

Q: How did the “Percent Effect” value turn out when `CNc1ncc(CN(C)C(=O)[C@@]23CNC[C@@H]2CN(C(=O)C2CC2)C3)cn1` was run?
A: The value was -3.257%.

Q: Which “Percent Effect” value does the source give for `CCn1cc(C(=O)N(C)Cc2c(F)cccc2Cl)cn1` here?
A: Its value is 10.91%.

Q: How did the “Percent Effect” value turn out when `Cc1nc(CNC(C)c2cccc(N3CCCC3=O)c2)cs1.Cl` (stereo unspecified) was run?
A: Its value is -6.766%.

Q: For `COc1cccc(SCC(=O)N2CCCC(N3CCCC3=O)C2)c1` (stereo unspecified), which “Percent Effect” value is on record?
A: The value was 3.036%.

Q: `CCOCC(=O)NC1(c2cccc(Cl)c2)CC1` was tested. Which “Percent Effect” value did it give?
A: Its value is -6.24%.

Q: With `CC(C)Cc1cc(NC(=O)c2ccccc2F)n(C)n1` as the molecule, how does the “Percent Effect” value read?
A: Its value is 99.33%.

Q: How did the “Percent Effect” value turn out when `CN1CC[C@H](N(Cc2ccccc2)CC2CC2)C[C@H](O)C1` was run?
A: Its value is 101.2%.

Q: For `Cc1cnn(CCC(=O)N2CCOC(c3nc(C(C)(C)C)n[nH]3)C2)c1` (stereo unspecified), which “Percent Effect” value is on record?
A: The value was 0.508%.

Q: For `Cc1cc(NCCSc2nccn2C)n2nc(C)c(C)c2n1`, which “Percent Effect” value is on record?
A: Its value is 108.3%.

Q: How did the “Percent Effect” value turn out when `CC(C)N(C)C(=O)C1=NOC2(CCN(C(=O)c3ccnnc3)C2)C1` (stereo unspecified) was run?
A: The value was 97.08%.

Q: Which “Percent Effect” value does the source give for `Cc1nc(CN(C)C2CCN(CCCOc3ccc(F)cc3)C2)no1` (stereo unspecified) here?
A: Its value is 112.3%.

Q: With `CCOc1ccc(CNC2CCCN(c3cccnn3)C2)cc1OC` (stereo unspecified) as the molecule, how does the “Percent Effect” value read?
A: The value was -5.556%.

Q: Which “Percent Effect” value does the source give for `Cn1cc(CN2C[C@@H]3CN(C(=O)c4cccn4C)CCO[C@@H]3C2)cn1` here?
A: The value was 94.4%.

Q: With `O=C(c1ccccc1-c1nc[nH]n1)N1CCOC(C(F)(F)F)C1` (stereo unspecified) as the molecule, how does the “Percent Effect” value read?
A: Its value is -3.819%.

Q: For `O=C(O)C(F)(F)F.O=S(=O)(C1CC1)N1CCC[C@]2(C[C@@H](Oc3ccccn3)CO2)C1`, which “Percent Effect” value is on record?
A: Its value is 2.781%.

Q: For `CC1=Nc2c(c(O)nn2C(C)C)C(c2cn(C)nc2C)S1` (stereo unspecified), which “Percent Effect” value is on record?
A: The value was 105.3%.

Q: For `NC(=O)CN1C(=O)CO[C@H]2CN(Cc3ccc(C(F)(F)F)cc3)C[C@H]21`, which “Percent Effect” value is on record?
A: Its value is -2.639%.

Q: `Cc1ccc(N2CCCC(NCc3c(C)noc3C)C2)nn1` (stereo unspecified) was tested. Which “Percent Effect” value did it give?
A: The value was 115%.

Q: `Cc1ncnc2c1CCN(C(=O)Cc1cccc(F)c1)CC2` was tested. Which “Percent Effect” value did it give?
A: The value was 0.1924%.

Q: For `COc1cccc(S(=O)(=O)N2C[C@@H](O)[C@H](N(C)C)C2)c1`, which “Percent Effect” value is on record?
A: Its value is 179.9%.

Q: How did the “Percent Effect” value turn out when `Cn1c(SCC(O)COCc2ccc(Cl)cc2)nnc1C1CC1` (stereo unspecified) was run?
A: Its value is -3.183%.

Q: How did the “Percent Effect” value turn out when `Clc1ccc(-c2nnc([C@H]3CCN(C4CCCCC4)C3)o2)cc1` was run?
A: Its value is 11.2%.

Q: Which “Percent Effect” value does the source give for `CCn1nc(C)cc1C(=O)OCCNc1ncnc2ccccc12` here?
A: The value was -8.299%.

Q: With `CC(C)c1noc(-c2ccc(NCc3noc(C(C)C)n3)nc2)n1` as the molecule, how does the “Percent Effect” value read?
A: The value was -9.684%.

Q: Which “Percent Effect” value does the source give for `O=C1NC2(CCN(C(=O)c3ccc(Cl)cc3)CC2)CC1c1ccccc1` (stereo unspecified) here?
A: The value was 7.391%.

Q: How did the “Percent Effect” value turn out when `CC(=O)N(Cc1ncc(C)o1)C1CCN(Cc2sc(C)nc2C)C1` (stereo unspecified) was run?
A: Its value is 115.4%.

Q: With `CSc1ncc(C(=O)NCc2cc3n(n2)CCCN(CC(C)C)C3)cn1` as the molecule, how does the “Percent Effect” value read?
A: Its value is 10.82%.

Q: For `O=C1NCCN(Cc2ccoc2)C1CC(=O)N1CCc2sccc2C1` (stereo unspecified), which “Percent Effect” value is on record?
A: Its value is -12.03%.

Q: How did the “Percent Effect” value turn out when `CNC(=O)CCc1cc(C)nc(C2CCN(C3CCCCC3)CC2)c1` was run?
A: The value was 132.7%.

Q: Which “Percent Effect” value does the source give for `CCc1nccn1C1CCCN(C(=O)c2cc(C3CC3)on2)C1` (stereo unspecified) here?
A: Its value is 0.1203%.

Q: Which “Percent Effect” value does the source give for `CCc1nnc2n1CCN(C(=O)c1cc(Br)c[nH]1)C2` here?
A: Its value is 2.696%.
